According to PubChem BioAssay (NCI):
Compounds without any hit were thinned out: in the full panel of roughly 79,000, 15% have a hit. Calls of active or inactive are those of the source. No stated cut-off is given here; in the data, active means growth inhibition above about 70%; inactive means the rest.

Experiments:
[1] = NCI Yeast Anticancer Drug Screen. Data for the rad52 strain (AID 147);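 further: 0% = growth of vehicle-treated control cultures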; settings: S. cerevisiae rad52 mutant growth inhibition, stronger effect = higher value
Method in brief: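 Here a repair-compromised yeast strain receives each compound; its growth is then quantified and normalised to vehicle-only controls.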

[2] = NCI Yeast Anticancer Drug Screen. Data for the wt1 strain (AID 149);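 further: 0% = growth of vehicle-treated wt1 cultures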; settings: S. cerevisiae wt1 strain (SPY 50644) growth inhibition, stronger effect = higher value
Method in brief: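 wt1 yeast, compound-treated; % growth inhibition vs vehicle control.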

[3] = NCI Yeast Anticancer Drug Screen. Data for the rad50EPP+ strain (AID 151);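 further: 0% = growth of vehicle-treated control cultures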; settings: S. cerevisiae rad50 mutant strain, stronger effect = higher value
Method in brief: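 Read-out is yeast growth inhibition relative to vehicle; cells used were the rad50EPP+ strain.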

[4] = NCI Yeast Anticancer Drug Screen. Data for the mgt1 strain (AID 153); settings: S. cerevisiae mgt1 mutant growth inhibition, stronger effect = higher value
Method in brief: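 Measured: inhibition of mgt1 yeast growth by compound, normalized to vehicle-treated cultures.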

[5] = NCI Yeast Anticancer Drug Screen. Data for the rad50 strain (AID 155);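 further: 0% = growth of vehicle-only cultures of the same strain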; settings: S. cerevisiae rad50 strain growth inhibition, stronger effect = higher value
Method in brief: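 Genetically altered yeast (DNA repair pathway); compound treatment; growth inhibition vs vehicle ctrl.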

[6] = NCI Yeast Anticancer Drug Screen. Data for the mec2-1 strain (AID 157); settings: S. cerevisiae mec2-1 strain, stronger effect = higher value
Method in brief: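 Using mec2-1 yeast: add compound, measure growth, express inhibition versus vehicle-treated cultures.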

[7] = NCI Yeast Anticancer Drug Screen. Data for the sgs1 mgt1 strain (AID 161);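 further: 0% = growth of cultures given vehicle only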; settings: S. cerevisiae sgs1 mgt1 strain, stronger effect = higher value
Method in brief: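 This yeast growth screen uses a strain with defined DNA-repair lesions; compound-treated growth is compared with vehicle-treated growth.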

[8] = NCI Yeast Anticancer Drug Screen. Data for the CLN2oe strain (AID 163);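 further: 0% = growth of vehicle-only control cultures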; settings: S. cerevisiae CLN2oe strain, stronger effect = higher value
Method in brief: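 Whole-cell yeast growth assay. A strain engineered for altered cell-cycle control received compound, and inhibition relative to vehicle-treated cultures was recorded.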

[9] = NCI Yeast Anticancer Drug Screen. Data for the cln2 rad14 strain (AID 165);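 further: 0% = growth equal to vehicle treated cultures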; settings: S. cerevisiae cln2 rad14 strain, stronger effect = higher value
Method in brief: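 Yeast strain cln2 rad14, bearing defects in cell cycle control and DNA repair, serves as the test system; values reflect growth inhibition compared with vehicle.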

[10] = NCI Yeast Anticancer Drug Screen. Data for the bub3 strain (AID 167); settings: S. cerevisiae bub3 mutant strain, stronger effect = higher value
Method in brief: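 Yeast carrying a defined mutation is treated with each compound, and growth is compared with that of vehicle-exposed cells to give inhibition.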

[11] = NCI Yeast Anticancer Drug Screen. Data for the wt2 strain (AID 169);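 further: 0% = growth of vehicle-treated yeast cultures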; settings: S. cerevisiae wt2 strain growth inhibition, stronger effect = higher value
Method in brief: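 Treated yeast vs. vehicle-treated yeast: growth inhibition determined.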

[12] = NCI Yeast Anticancer Drug Screen. Data for the mlh1 strain (AID 171);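 further: 0% = growth of vehicle-treated control cultures of the same strain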; settings: S. cerevisiae mlh1 strain growth inhibition, stronger effect = higher value
Method in brief: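 A yeast strain with a defined genetic lesion serves as the test organism. Cultures receive compound or vehicle, and growth is measured.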

[13] = NCI Yeast Anticancer Drug Screen. Data for the mlh1 rad18 strain (AID 175); settings: S. cerevisiae mlh1 rad18 strain growth inhibition, stronger effect = higher value
Method in brief: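 Steps: expose repair-defective yeast to compound; measure growth; express inhibition against vehicle-treated controls.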

[14] = NCI Yeast Anticancer Drug Screen. Data for the rad18 strain (AID 177); settings: S. cerevisiae rad18 mutant growth inhibition, stronger effect = higher value
Method in brief: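 Measured value is growth inhibition of a yeast strain bearing a DNA repair alteration, referenced to vehicle-treated cells.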

[15] = NCI Yeast Anticancer Drug Screen. Data for the rad14 strain (AID 159);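 further: 0% = growth of vehicle-treated control cultures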; settings: S. cerevisiae rad14 strain growth inhibition, stronger effect = higher value
Method in brief: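 Test compounds were applied to a repair-deficient yeast strain. Its growth was then compared with that of cultures given vehicle alone, and inhibition was expressed relative to those controls.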

[16] = NCI Yeast Anticancer Drug Screen. Data for the sgs1 strain (AID 173);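 further: 0% = growth of vehicle-only control cultures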; settings: S. cerevisiae sgs1 mutant, stronger effect = higher value
Method in brief: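 A genetically defined yeast mutant is incubated with the test compound, and its growth is compared to that of the same strain given vehicle.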

[17] = at 5.0 µM (retest, dose inferred, filed as 0.5)
[18] = at 50.0 µM (retest, dose inferred, filed as 5.0)

Measured: growth inhibition

Cc1ccc([N+](=O)[O-])c2c(NCCC[N+](C)(C)[O-])c3ccccc3nc12
active: [1]; at 100.0 µM 85% | [5]; at 100.0 µM 81% | [6]; at 100.0 µM 82% | [9]; [18] 91% | [9]; at 50.0 µM 77.8% | [13]; [18] 82% | [14]; at 3.7 µM 76% | [14]; at 11.0 µM 90% | [14]; at 33.0 µM 94% | [14]; at 100.0 µM 94%
inactive: [1]; at 1.2 µM -8% | [1]; at 3.7 µM -4% | [1]; at 11.0 µM 8% | [1]; at 33.0 µM 47% | [2]; at 1.2 µM -5% | [2]; at 3.7 µM 0% | [2]; at 11.0 µM 2% | [2]; at 33.0 µM 2% | [2]; at 100.0 µM 2% | [3]; at 1.2 µM -9% | [3]; at 3.7 µM -10% | [3]; at 11.0 µM -6% | [3]; at 33.0 µM 8% | [3]; at 100.0 µM 54% | [4]; at 1.2 µM -2% | [4]; at 3.7 µM 0% | [4]; at 11.0 µM -6% | [4]; at 33.0 µM 5% | [4]; at 100.0 µM 1% | [5]; at 1.2 µM 4% | [5]; at 3.7 µM 7% | [5]; [17] -16% | [5]; at 11.0 µM 3% | [5]; at 33.0 µM 38% | [5]; [18] 44% | [5]; at 50.0 µM 61.2% | [6]; at 1.2 µM -15% | [6]; at 3.7 µM -10% | [6]; [17] 11% | [6]; at 11.0 µM -14% | [6]; at 33.0 µM -1% | [6]; [18] 64% | [6]; at 50.0 µM 1.6% | [7]; [17] 6% | [7]; [18] 62% | [7]; at 50.0 µM 56.8% | [8]; at 1.2 µM -16% | [8]; at 3.7 µM -9% | [8]; at 11.0 µM -17% | [8]; at 33.0 µM -21% | [8]; at 100.0 µM 10% | [9]; [17] 18% | [10]; at 1.2 µM -11% | [10]; at 3.7 µM -4% | [10]; [17] -22% | [10]; at 11.0 µM -20% | [10]; at 33.0 µM -13% | [10]; [18] 3% | [10]; at 50.0 µM -36% | [10]; at 100.0 µM -17% | [11]; at 1.2 µM 0% | [11]; at 3.7 µM -4% | [11]; at 11.0 µM 4% | [11]; at 33.0 µM 8% | [11]; at 100.0 µM 10% | [12]; at 1.2 µM 26% | [12]; at 3.7 µM 11% | [12]; at 11.0 µM 10% | [12]; at 33.0 µM -12% | [12]; at 100.0 µM 27% | [13]; [17] 31% | [13]; at 50.0 µM 45.1% | [14]; at 1.2 µM 22%

Cc1cccc(C)c1NC(=O)CCC(=O)C(C)C(=O)c1ccc(O)cc1 (stereo unspecified)
inactive: [1]; at 1.2 µM 2% | [1]; at 3.7 µM 1% | [1]; at 11.0 µM 2% | [1]; at 33.0 µM 1% | [1]; at 100.0 µM 0% | [2]; at 1.2 µM -1% | [2]; at 3.7 µM -2% | [2]; at 11.0 µM -1% | [2]; at 33.0 µM -1% | [2]; at 100.0 µM -2% | [3]; at 1.2 µM 0% | [3]; at 3.7 µM -1% | [3]; at 11.0 µM 1% | [3]; at 33.0 µM 1% | [3]; at 100.0 µM 8% | [5]; at 1.2 µM -1% | [5]; at 3.7 µM 0% | [5]; [17] 1% | [5]; at 11.0 µM 1% | [5]; at 33.0 µM 1% | [5]; [18] 2% | [5]; at 50.0 µM 57.6% | [5]; at 100.0 µM 0% | [6]; at 1.2 µM -6% | [6]; at 3.7 µM -5% | [6]; [17] -2% | [6]; at 11.0 µM -6% | [6]; at 33.0 µM -3% | [6]; [18] 8% | [6]; at 50.0 µM 15.1% | [6]; at 100.0 µM -5% | [15]; at 1.2 µM -1% | [15]; at 3.7 µM 2% | [15]; at 11.0 µM 2% | [15]; at 33.0 µM 0% | [15]; at 100.0 µM -1% | [7]; [17] 0% | [7]; [18] 5% | [7]; at 50.0 µM 23.2% | [8]; at 1.2 µM -5% | [8]; at 3.7 µM -4% | [8]; at 11.0 µM -3% | [8]; at 33.0 µM 1% | [8]; at 100.0 µM -3% | [9]; [17] -2% | [9]; [18] 2% | [9]; at 50.0 µM 50% | [10]; at 1.2 µM -2% | [10]; at 3.7 µM -2% | [10]; [17] 0% | [10]; at 11.0 µM -2% | [10]; at 33.0 µM -2% | [10]; [18] 7% | [10]; at 50.0 µM 11.8% | [10]; at 100.0 µM 5% | [11]; at 1.2 µM -1% | [11]; at 3.7 µM -1% | [11]; at 11.0 µM 0% | [11]; at 33.0 µM 0% | [11]; at 100.0 µM -1% | [12]; at 1.2 µM -2% | [12]; at 3.7 µM -3% | [12]; at 11.0 µM -1% | [12]; at 33.0 µM -2% | [12]; at 100.0 µM -1% | [16]; at 1.2 µM -2% | [16]; at 3.7 µM -2% | [16]; at 11.0 µM -2% | [16]; at 33.0 µM -2% | [16]; at 100.0 µM 0% | [13]; [17] -1% | [13]; [18] 6% | [13]; at 50.0 µM 6.95% | [14]; at 1.2 µM -2% | [14]; at 3.7 µM -1% | [14]; at 11.0 µM 0% | [14]; at 33.0 µM -2% | [14]; at 100.0 µM 0%
